# Measured values published in PubChem BioAssay (Tox21).
# Values joined by “and” are separate entries in the source; they are usually repeats but may differ in a detail not shown here. Equal values may be shown once. Results filed as inconclusive are left out. Where a call stands in place of a potency, no number is given. Where a structure was tested more than once in an assay, its records may differ in their call. Active and inactive are the calls of the source. Calls follow the shape of the full dose curve.
# Assay: p53 small molecule agonists, cell-based qHTS assay with human liver microsomes: qHTS cell viability counter screen (AID 1963579)
# Conditions: p53RE-bla HCT-116 viability, ATP luminescence, 16 h, HLM; series mostly up to 66 µM; activity change, negative = cytotoxicity: at the top concentration
# Procedure, shortened: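 p53RE-bla cells (4,000/well) were pre-incubated 5 h at 37 C, then given compounds in DMSO plus human liver microsomes (0.5 mg/mL final) and NADPH (0.5 mg/mL final) for 16 h at 37 C. Viability was read by CellTiter-Glo luminescence.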
# Also: nearly all actives have a fitted effect of over 45% in size.
# Potency is read from the fitted curve at half-maximal effect.
SMILES,Potency,"activity change, negative = cytotoxicity"
O=c1[nH]c(=O)n(Cl)c(=O)n1Cl,inactive,–
CCOP(OCC)OCC,inactive,–
OCC1CO1 (centres undefined),inactive,–
CCOP(=S)(OCC)SCCSCC,inactive,–
COP(=S)(OC)Oc1ccc([N+](=O)[O-])cc1,inactive,–
COc1ccc2c3c1O[C@H]1[C@@H](O)C=C[C@H]4[C@@H](C2)N(C)CC[C@@]341,–,3.92% (inactive)
Oc1ccc(Cl)cc1Cc1ccccc1,inactive and 41.3 µM (active),–
C=C(Cl)CCl,–,2.27% (inactive)
Cc1ccc(Cl)c(O)c1,–,1.4% [at 30.3 µM] (inactive)
CCN(CC)N=O,inactive,–

# Assay: p53 small molecule agonists, cell-based qHTS assay with rat liver microsomes: qHTS cell viability counter screen (AID 1963580)
# Conditions: p53RE-bla HCT-116 + rat microsomes, ATP viability, 16 h; series mostly up to 66 µM; activity change, negative = cytotoxicity: at the top concentration
# Procedure, shortened: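 Intracellular ATP, by CellTiter-Glo luminescence, defines viability. HCT-116 p53RE-bla cells, 4,000 per well, were compound-treated in the presence of rat liver microsomes and NADPH for 16 h at 37 C.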
SMILES,"activity change, negative = cytotoxicity",Potency
O=C(NCc1cccnc1)Nc1ccc([N+](=O)[O-])cc1,-0.662% (inactive),–
ClC1=C(Cl)[C@]2(Cl)[C@@H]3[C@@H](Cl)[C@H](Cl)C[C@@H]3[C@@]1(Cl)C2(Cl)Cl,9.04% (inactive),–
COP(=O)(OC)OC=C(Cl)Cl,–,412 nM (active) and inactive
CNC(=O)CSP(=S)(OC)OC,–,inactive
CCOP(=O)(O)OCC (tested in a mixture with another compound),–,inactive and 36.1 µM (active)
CC(C)OC(=O)Nc1cccc(Cl)c1,–,inactive
C=CCc1ccc(OC)cc1,–,inactive
COc1cc(OC)nc(NC(=O)NS(=O)(=O)c2ncccc2C(=O)N(C)C)n1,2.57% (inactive),–
O=C(Cl)CCl,-9.87% (inactive),–
NC(=O)CF,8.02% (inactive),–
CC(=[OH+])/C=C(/C)[O-].CC(=[OH+])/C=C(\C)[O-].CC(=[OH+])/C=C(\C)[O-].[Al],1.96% (inactive),–
Cc1ccc(CCl)cc1,-0.356% (inactive),–
CC(C)(C)OOC(=O)c1ccccc1,–,inactive
Nc1ccc(-c2ccc(N)cc2)cc1,–,inactive
COP(N)(=O)SC (centres undefined),-0.267% (inactive),–
Cc1ccc([N+](=O)[O-])cc1C,–,inactive
NC(=O)O,2.5% (inactive),–
Clc1cccc(Cl)c1,–,inactive

SMILES,"activity change, negative = cytotoxicity",Potency
CC(COc1ccc(Oc2ccccc2)cc1)Oc1ccccn1 (centres undefined),15.4% (inactive),–
O=C(CBr)c1ccc(O)cc1,17.8% (inactive),–
Cn1c(-c2ccccc2)cc(-c2ccccc2)[n+]1C,–,inactive
O=C1CCCN1,–,inactive
CCCCCCCCCCCCCCCC[N+](C)(C)C,–,inactive
O=S(=O)(O)OOS(=O)(=O)O,–,inactive
CCCCCCCCOC(=O)c1ccccc1C(=O)OCCCCCCCC,–,inactive
CCCCCCCCCCCCCl,–,inactive
O=c1[nH]c(=O)n(Cl)c(=O)n1Cl,–,inactive
CCOP(OCC)OCC,–,inactive
OCC1CO1 (centres undefined),–,41.5 µM (active) and inactive
CCOP(=S)(OCC)SCCSCC,–,inactive
COP(=S)(OC)Oc1ccc([N+](=O)[O-])cc1,–,inactive
COc1ccc2c3c1O[C@H]1[C@@H](O)C=C[C@H]4[C@@H](C2)N(C)CC[C@@]341,–,inactive
Oc1ccc(Cl)cc1Cc1ccccc1,–,45.7 µM (active) and inactive
C=C(Cl)CCl,-0.35% (inactive),–
Cc1ccc(Cl)c(O)c1,1.21% [at 30.3 µM] (inactive),–
CCN(CC)N=O,–,inactive

# Assay: p53 small molecule agonists, cell-based qHTS assay: qHTS cell viability counter screen (AID 1963581)
# Conditions: p53RE-bla HCT-116 viability, ATP luminescence, 16 h; series mostly up to 66 µM; activity change, negative = cytotoxicity: at the top concentration
# Procedure, shortened: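 Following 5 h attachment, HCT-116 p53RE-bla cells took up compound for 16 h at 37 C; the reporter was read with B/G FRET substrate (2 h RT), and viability then via CellTiter-Glo ATP luminescence.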
SMILES,"activity change, negative = cytotoxicity",Potency
O=C(NCc1cccnc1)Nc1ccc([N+](=O)[O-])cc1,6.4% (inactive),–
ClC1=C(Cl)[C@]2(Cl)[C@@H]3[C@@H](Cl)[C@H](Cl)C[C@@H]3[C@@]1(Cl)C2(Cl)Cl,-4.66% (inactive),–
COP(=O)(OC)OC=C(Cl)Cl,–,inactive
CNC(=O)CSP(=S)(OC)OC,–,inactive
CCOP(=O)(O)OCC (tested in a mixture with another compound),–,inactive and 28.6 µM (active)
C=CCc1ccc(OC)cc1,–,inactive
COc1cc(OC)nc(NC(=O)NS(=O)(=O)c2ncccc2C(=O)N(C)C)n1,8.07% (inactive),–
O=C(Cl)CCl,-5.46% (inactive),–
NC(=O)CF,6.5% (inactive),–
CC(=[OH+])/C=C(/C)[O-].CC(=[OH+])/C=C(\C)[O-].CC(=[OH+])/C=C(\C)[O-].[Al],13.1% (inactive),–
Cc1ccc(CCl)cc1,-1.24% (inactive),–
CC(C)(C)OOC(=O)c1ccccc1,–,inactive
Nc1ccc(-c2ccc(N)cc2)cc1,–,inactive
COP(N)(=O)SC (centres undefined),–,inactive
Cc1ccc([N+](=O)[O-])cc1C,–,inactive
NC(=O)O,12.5% (inactive),–
Clc1cccc(Cl)c1,–,inactive

SMILES,"activity change, negative = cytotoxicity",Potency
O=C(CBr)c1ccc(O)cc1,-8.93% (inactive),–
Cn1c(-c2ccccc2)cc(-c2ccccc2)[n+]1C,-2.59% (inactive),–
O=C1CCCN1,–,inactive
CCCCCCCCCCCCCCCC[N+](C)(C)C,-22.7% [at 30.3 µM] (inactive),–
O=S(=O)(O)OOS(=O)(=O)O,–,inactive
CCCCCCCCOC(=O)c1ccccc1C(=O)OCCCCCCCC,–,inactive
CCCCCCCCCCCCCl,–,inactive
COP(=S)(OC)SCN1C(=O)c2ccccc2C1=O,–,inactive
CCOP(OCC)OCC,–,inactive
OCC1CO1 (centres undefined),–,inactive
CCOP(=S)(OCC)SCCSCC,–,inactive
COc1ccc2c3c1O[C@H]1[C@@H](O)C=C[C@H]4[C@@H](C2)N(C)CC[C@@]341,–,inactive
Oc1ccc(Cl)cc1Cc1ccccc1,–,inactive
C=C(Cl)CCl,-7.07% (inactive),–
Cc1ccc(Cl)c(O)c1,-17.9% [at 30.3 µM] (inactive),–
CCN(CC)N=O,–,inactive
